In all, about 360,000 compounds went through this assay and about 7,300 (2%) were called active. No stated cut-off is given here; in the data, active means inhibition above about 50%; inactive means the rest. Many of the other results were omitted from the sample, so actives are more common in it than they were.
Assay: inhibitors of TWEAK-Fn14 signaling, primary screen, luciferase reporter cells, uHTS (AID 1159606)
Conditions: TWEAK-stimulated Fn14 reporter cells, luciferase luminescence, 8 h; at 10 µM; stronger effect = higher value

inhibition, inactive:
CCOC(=O)C(=O)C1C(=O)Nc2ccccc21 (stereo unspecified) 6.46%
CCN(CC)C(=O)CCC(=O)Nc1ccc(C(=O)OC)cc1 0.79%
COc1cccc(-c2ccc(SCC(=O)N3CCN(c4ccccc4)CC3)nn2)c1 -23.8%
Cc1cc(Cl)c2oc(C(=O)NC(C)c3ccncn3)c(C)c2c1 (stereo unspecified) -26.6%
O=C(OC1CCOC1=O)c1cccc(S(=O)(=O)Nc2ccc(F)cc2)c1 (stereo unspecified) 2.12%
COc1ccc(OC)c(NC(=O)c2ccc3c(c2)CCN3S(C)(=O)=O)c1 -3.45%
Clc1ccc(-c2cccc3nccn23)cc1 -3.21%
CCCC(C)C(=O)Nc1ccc(NC(C)=O)cc1 (stereo unspecified) -11.6%
CC/C(O)=C1\C(=O)CC(C)(C)CC1=NCCc1nc2ccccc2[nH]1 4.19%
COc1ccc(C(=O)NC(C)c2nccs2)cc1OC1CCN(C(C)C)CC1 (stereo unspecified) -14.2%
C=CCc1ccccc1OCC(O)CN1CCN(CCO)CC1 (stereo unspecified) -11.8%
COc1ccc(CN2C(=O)C(CC(=O)NC3CCCCC3)CC(C(=O)N3CCOCC3)=C2C)cc1 (stereo unspecified) -7.48%
CCN(C(=O)Nc1cccc2ccccc12)c1ccccc1 11.9%
COc1ccc(CCNC(=O)COC(=O)Cc2cccc(F)c2)cc1 -0.83%
Cc1cc(S(=O)(=O)N2CCOCC2)ccc1OCC(=O)N1CCOCC1 3.41%
COc1ccc(S(=O)(=O)N2CCCCC2)cc1C(=O)NC1CCS(=O)(=O)C1 (stereo unspecified) 4.36%
COc1ccc(N(CCC(=O)NCCc2ccccc2)S(=O)(=O)c2ccc(C)cc2C)cc1 -9.44%
CCN(C(=O)CSc1nnnn1-c1ccccc1OC)C1CCS(=O)(=O)C1 (stereo unspecified) 3.05%
CCOC(=O)/C(=N\Nc1ccccc1[N+](=O)[O-])c1csc(Nc2ccccc2)n1 8.54%
Cc1cc(Cl)c(S(=O)(=O)NCC2CCCO2)cc1OCC(N)=O (stereo unspecified) 3.22%
Cc1ccc2oc(=O)c3cnn(CC(=O)N4CCCCCC4)c3c2c1 -7.9%
COC(=O)c1onc(-c2c(OC)cc(OC)cc2OC)c1C(=O)OC 10.7%
COc1ccc2c(c1)CCC/C2=N\OC(=O)c1ccccc1F 36.7%
CCOc1ccc(-c2c(C)n([O-])c3c([n+]2=O)CCCC3)cc1 -15.2%
N/C(=N\OC(=O)Nc1ccccc1)c1ccno1 -22.1%
O=C1CSC(=S)N1c1ccc(Cl)c(Cl)c1 49.6%
O=C(CSc1ccccc1F)NC1CCS(=O)(=O)C1 (stereo unspecified) 2.35%
CCc1ccc([C@@H]2CC(=O)[C@@H]3CN(S(=O)(=O)c4ccc(C)cc4)[C@H](c4ccc(Cl)cc4)C[C@@H]3N2S(=O)(=O)c2ccc(C)cc2)cc1 -18.3%
C=CCn1c(SCc2nnc(-c3ccccc3)o2)nnc1C(O)c1ccccc1 (stereo unspecified) -3.86%
O=C(Nc1cccc(Cl)c1)C1CCCN(c2cnccn2)C1 (stereo unspecified) -12.7%
Cc1ccc(CNC(=O)CCCNC(=O)c2ccc(Cl)cc2)n1C -27.7%
Cc1c(CCC(=O)O)c(=O)oc2cc(OCc3ccc(Br)cc3)ccc12 6.88%
COc1cccc(C2c3[nH]c4ccccc4c3CCN2Cc2cccc(C)n2)c1 (stereo unspecified) 1.39%
COc1ccc(-n2c(-c3ccc(Cl)cc3)n[nH]c2=S)c(OC)c1 0.97%
CC1COc2ccccc2N1C(=O)c1ccc(F)cc1 (stereo unspecified) 0.29%
CCN(CC)c1ncnc2c1ncn2[C@H]1CN(Cc2cccs2)C[C@@H](CO)O1 -23.3%
Cc1ccsc1C(=O)OCC(=O)Nc1cccc(F)c1 -31.6%
O=C1CCC(=O)N1c1ccc(NCCc2ccccc2F)c([N+](=O)[O-])c1 -12.8%
CC(=O)c1c(C)oc2ccc(NS(=O)(=O)c3ccc(C(=O)O)cc3)cc12 3.85%
O=S(=O)(Nc1ccccc1N1CCOCC1)c1ccc(Cl)s1 4.55%
COc1ccc(NC(=O)CSCc2ccc([N+](=O)[O-])cc2)cc1OC 6.35%
CCCCC[C@H](C)N1C[C@@H](COCc2ccccc2)Oc2cc(N3CC[C@@H](N(C)C)C3)ccc2S1(=O)=O -25%
CCn1cc(CN2CCCC(CNS(=O)(=O)Cc3ccccc3)C2)cn1 (stereo unspecified) 1.85%
CCOc1ccc(Nc2nc(Cl)nc(N3CCN(c4ccc(OC)cc4)CC3)n2)cc1 1.18%
COCCNc1nc(Nc2ccccc2Cl)c2sc(-c3ccccc3)cc2n1 -18.2%

inhibition, active:
CCCc1[nH]nc2c1C(C1CC=CCC1)C(C#N)=C(N)O2 (stereo unspecified) 53.8%
COc1cccc2sc(Nc3nc(C)c(C(C)=O)s3)nc12 94.3%
O=C(Oc1ccc(-c2nc(-c3ccccn3)no2)cc1)c1ccccc1 92.9%
O=C(Nc1cccc(S(=O)(=O)Nc2ccc(Cl)cc2)c1)c1ccc2c(c1)OCCO2 78.2%
COc1ccccc1-n1nnnc1S(=O)(=O)Cc1ccc(Cl)cc1 102%
COc1ccc(Nc2cc(Sc3ccc(OC)cc3)ncn2)cc1 69.9%
C[C@@H]1CN([C@@H](C)CO)C(=O)CCCn2nncc2CO[C@H]1CN(C)C(=O)Nc1ccc(C(F)(F)F)cc1 106%
O=C(Nc1ccc(N2CCCC2=O)cc1)c1cncc(Br)c1 50.3%
COC(=O)[C@@]1(Sc2ccc(C)cc2)CC(=O)N(c2cccc(SC)c2)[C@@H]1c1ccccc1 69.9%
O=[N+]([O-])c1ccc(O)c(/C=N/Nc2ccccc2[N+](=O)[O-])c1 71.5%
O=C(CCN1CCc2ccccc2C(O)(c2ccccc2)C1)c1ccc2c(c1)OCCO2 (stereo unspecified) 60.1%

Source: PubChem BioAssay AID1159606 (Sanford-Burnham Center for Chemical Genomics, 2016)
